Data on 57 compounds can be found in PubChem BioAssay AID1850 (Southern Research Specialized Biocontainment Screening …, 2009).

About 1,000 (0.32%) of roughly 310,000 compounds were called active. Only a sample is shown. Potency and affinity values are given separately. A number with no mark means an inactive call. How the calls were made is not given here.

Usually inhibition stands for the relative decrease from the control value, in per cent.

The nature of this experiment: Inhibition of PhoP regulon, Salmonella typhi GFP reporter cells, confirmation, 4 h (AID 1850).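 Further: 0% = induced wells with vehicle and 100% = uninduced wells.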 Particulars: Salmonella Typhi PhoP-promoter GFP reporter, fluorescence, at 50 µM, hits give high values.
`Clc1ccc(C[n+]2cc(-c3ccccc3)n3c2CCC3)cc1Cl`: the inhibition was -4.76%.

For the compound `Clc1ccc(-c2c[n+](Cc3ccc(Br)cc3)c3n2CCCCC3)cc1`, the inhibition is 4.54%.

`Cc1ccc(-c2c[n+](Cc3cccc(Cl)c3)c3n2CCC3)cc1`: the inhibition was 9.09%.

As to `Cc1ccc(C[n+]2cc(-c3ccc(Cl)cc3)n3c2CCC3)cc1`, the inhibition was 8.21%. On to `COc1ccc(NC(=S)NC(C)C(c2ccccc2)N2CCOCC2)cc1` (configuration not stated), for which the inhibition is -8.71%.

For the compound `O=C(CNC(=O)Cc1ccc(Cl)cc1)NCC(=O)N1CCCCC1`, the inhibition was -7.52%. In the case of `C=CCn1c(NC(=O)c2ccc(Br)o2)c(S(=O)(=O)c2ccccc2)c2nc3ccccc3nc21`, the inhibition is 21.1%. Consider `CCCCCn1c(NC(=O)c2ccco2)c(S(=O)(=O)c2ccc(C)cc2)c2nc3ccccc3nc21`, for which the inhibition was -3.82%. Turning to `CCCCn1c(NS(=O)(=O)c2ccc(C)cc2)c(C(=O)OCC)c2nc3ccccc3nc21`, the inhibition is -4.9%.

For `CC(=O)Nc1c(S(=O)(=O)c2ccccc2)c2nc3ccccc3nc2n1Cc1ccccc1`, the inhibition was -2.36%. Turning to `CCC(=O)Nc1c(C#N)c2nc3ccccc3nc2n1C1CCCCC1`, the inhibition is 0.26%. `CCOC(=O)c1c(NS(=O)(=O)c2ccccc2)n(CCCOC)c2nc3ccccc3nc12`: the inhibition is -3.68%. As for `CCCCn1c(N)c(S(=O)(=O)c2ccc(C)cc2)c2nc3ccccc3nc21`, the inhibition is -6.91%. For the compound `Nc1c(S(=O)(=O)c2ccccc2)c2nc3ccccc3nc2n1C1CC1`, the inhibition was 0.22%.

As for `CCOC(=O)c1c(C(=O)OCC)c(C)n(Cc2cc(OC)c(OC)c(OC)c2)c1C`, the inhibition is -2.04%. Turning to `COc1ccc(C(=O)N/N=C/c2c(C)nn(-c3ccccc3)c2OC)cc1`, the inhibition was -1.74%. As to `CCn1c(SCC(=O)NCc2ccccc2)nnc1C(CO)NC(=O)c1ccccc1` (configuration not stated), the inhibition was -10.3%. With `CCC(=O)c1ccc(N2CCN(C(=O)Cc3ccccc3)CC2)c(F)c1`, the inhibition was 18.2%.

Consider `CCOC(=O)c1c(N)nn(C(C)=O)c1-c1ccccc1`, for which the inhibition was -5.98%. With `Cc1ccccc1OCC(=O)Nc1nnc(COc2ccccc2)s1`, the inhibition is -8.87%.

`CCCCn1c(SCC(=O)Nc2nnc(CC)s2)nc2ccccc2c1=O`: the inhibition was -4.64%.

In the case of `O=C(N/N=C\c1ccc(Cl)s1)c1ccc(Cn2cccn2)o1`, the inhibition is -13.9%. Turning to `C=C(C)c1cccc(C(C)(C)NC(=O)NCCCN2CCCC2=O)c1`, the inhibition is -0.97%. Take `Cc1noc(C)c1CSCC(=O)N1CCN(c2ccc([N+](=O)[O-])cc2)CC1`: the inhibition was 2.46%. With `CCCCn1c(NC(=O)c2ccc(Br)o2)c(S(=O)(=O)c2ccccc2)c2nc3ccccc3nc21` the figure was -28%; with `Cc1ccc(S(=O)(=O)c2c(N)n(CCCO)c3nc4ccccc4nc23)cc1`, 0.68%; with `CCc1ccc(C(=O)/C=C/c2ccc([N+](=O)[O-])o2)cc1`, -7.72%.

As for `O=[N+]([O-])c1ccc(/C=[N+](\[O-])[C@@H]2CCCC[C@@H]2/[N+]([O-])=C/c2ccc([N+](=O)[O-])o2)o1`, the inhibition is 7.15%. Consider `O=c1oc2cc(S(=O)(=O)NCCCO)ccc2c2ccc(S(=O)(=O)NCCCO)cc12`, for which the inhibition is 0.32%.

With `Cc1cccc(NC(=O)c2cc3ccccc3o2)c1`, the inhibition was -8.7%. The result for `O=C(Nc1ccccc1)c1cc2ccccc2o1` reads 21.6%.

In the case of `COc1ccc(Nc2cc(Nc3cc(OC)c(OC)c(OC)c3)ncn2)cc1`, the inhibition was 10.6%. On to `Cc1ccc(NC(=O)CS(=O)CC(=O)Nc2ccc(N3CCOCC3)cc2)cc1Cl` (configuration not stated), for which the inhibition is 12.6%. Take `CC(C(=O)c1ccc(Br)cc1)[n+]1cccc(NC(=O)c2ccccc2)c1` (configuration not stated): the inhibition is 4.99%. With `CC(C(=O)c1ccc(-c2ccccc2)cc1)[n+]1cccc(C(N)=O)c1` (configuration not stated) the figure was 5.49%; with `CCOC(=O)C1=C(c2ccccc2)OC(N)=C(C#N)C1c1cccnc1` (configuration not stated), 9.75%. Take `CC(=O)C1=C(C)OC(N)=C(C#N)C1c1cccnc1` (configuration not stated): the inhibition is -13.9%. Regarding `CCC(C)(C)n1nnnc1C(c1cc2cc(C)cc(C)c2[nH]c1=O)N1CCN(C(=O)c2ccco2)CC1` (configuration not stated), the inhibition was 8.8%. `COc1ccccc1C1/C(=C(\O)c2ccc3c(c2)OCCO3)C(=O)C(=O)N1CCCn1ccnc1` (configuration not stated): the inhibition is 5.32%. In the case of `COCc1cc(CN2CCN(C)CC2)c(O)c2ncccc12`, the inhibition is 4.48%. In the case of `CN1CCN(Cc2cc(Cl)c3cccnc3c2OC(=O)c2cccs2)CC1`, the inhibition is -8.42%. For the compound `CCOC(=O)N1CCN(Cc2ccccc2Cl)CC1`, the inhibition is -4.15%. With `CCOC(=O)N1CCN(Cc2ccc(O)c3ncccc23)CC1` the figure was 1.82%; with `O=c1c(CN2CCN(c3ccccn3)CC2)coc2ccccc12`, -1.82%. Regarding `O=c1oc2ccccc2c(O)c1Cc1cc(Cl)c2cccnc2c1O`, the inhibition was 10.9%. As for `COc1ccc2nc(N(CCN(C)C)C(=O)c3ccc(C(=O)c4ccccc4)cc3)sc2c1`, the inhibition is -16%.

Take `Cc1ccccc1CSCC(Nc1ccc(C(=O)O)cc1[N+](=O)[O-])C(=O)O` (configuration not stated): the inhibition was -0.8%. In the case of `CCc1nnc(NS(=O)(=O)c2ccc(N3C(=O)C4CC=C(Cl)CC4C3=O)cc2)s1` (configuration not stated), the inhibition was 5.39%.

For `COc1ccc2nc(NCc3ccccc3)[nH]c2c1`, the inhibition is 18.6%. The result for `c1ccc(CNc2nc3ccccc3[nH]2)cc1` reads -2.74%; that for `Cc1cc([N+](=O)[O-])nn1CC(=O)N1CCOCC1`, 12.6%. With `Clc1ccc(C[n+]2c(-c3ccccc3)cc(-c3ccccc3)cc2-c2ccccc2)cc1`, the inhibition is 16.5%. With `Fc1ccc(C[n+]2c(-c3ccccc3)cc(-c3ccccc3)cc2-c2ccccc2)cc1` the figure was 11.1%.

Regarding `Cc1ccc(-c2cc(-c3ccccc3)cc(-c3ccccc3)[n+]2-c2ccccc2)cc1`, the inhibition was 20.6%.

Take `c1ccc(-c2cc(-c3ccccc3)[n+](-c3ccccc3)c(-c3ccccc3)c2)cc1`: the inhibition was 19.1%. For `CCC1CCCCN1C(=O)c1cc(COc2ccc(-n3cncn3)cc2)on1` (configuration not stated), the inhibition was -7.8%. As for `CN(c1ccccc1C(=O)Nc1ccc(S(=O)(=O)N2CCCC2)cc1)S(C)(=O)=O`, the inhibition is 9.12%.
